# HCMV antiviral: qHTS Assay for inhibitors of the human cytomegalovirus (HCMV) | AID 1259415, 2018 | HFF cells, HCMV-luciferase reporter, 72 h; hits give low values | 4.5% of 410,000 active | activity change, negative = inhibition, % at 57.5 µM; in the data active = activity change below about -60%; inconclusive = no clear call, values can overlap the other calls; inactive = above about -39%
#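 After 16 h attachment at 37C, HFF cells received test compound and HCMV-luciferase (1 PFU/cell); reporter luminescence read 72 h later, data normalized against buffer-only and known inhibitor Salinomycin.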
# LASV entry inh: qHTS for Inhibitors of binding or entry into cells for Lassa Virus; AID 540256, 2011; Potency, µM (highest dose often 37.9 µM), inactives show top-dose activity change, negative = inhibition, usual class: inhibitors; Lassa virus pseudotype entry inhibition, cell reporter; 1.2% of 300,000 active; calls by dose curve; tested in HEK293 cells; also: potency is read from the fitted curve at half-maximal effect; nearly all actives have a fitted effect of over 50% in size
# Pf growth 96h: Primary qHTS for delayed death inhibitors of the malarial parasite plastid, 96 hour incubation. P. falciparum luciferase reporter growth, 96 h. Potency, µM (titrated, usually from 28.7 µM), without a hit: at the highest dose activity change, negative = inhibition, actives largely listed as inhibitors. 6.9% of 320,000 active. AID 504834, 2011; also: potency is read from the fitted curve at half-maximal effect
#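 Two-generation exposure (96 h) targets delayed-death phenotype. Reporter parasites carrying integrated firefly luciferase, in red cells at 2% hematocrit and 0.05% parasitemia final, kept at 37 C, 5% CO2; luminescence loss indicates inhibition.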
# HCV inhibitor: qHTS Assay for Inhibitors of Hepatitis C Virus (HCV). Huh7.5.1 HCVcc-Cre infection, luciferase reporter, 44 h. Potency, µM (highest dose often 41.8 µM), without a hit: at the top dose activity change, negative = inhibition, hits mostly inhibitors. 3.4% of 340,000 active; also: potency is read from the fitted curve at half-maximal effect
#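 Whole-lifecycle infectious HCVcc-Cre system; cells 1,000/well, compound then virus (~0.5 moi) added 4 h after plating, 44 h culture. Luciferase read 15 sec following 15 min substrate incubation, room temp.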
# Marburg entry inh: qHTS for inhibitors of binding or entry into cells for Marburg Virus | Marburg virus pseudotyped entry inhibition, cell reporter | Potency, µM (series often up to 37.8 µM), for the others: at the highest dose activity change, negative = inhibition, usual class: inhibitors | 1.8% of 300,000 active; calls by dose curve; tested in HEK293 cells; also: potency is read from the fitted curve at half-maximal effect
# Pf growth 48h: Primary qHTS for delayed death inhibitors of the malarial parasite plastid, 48 hour incubation. Potency, µM (doses to about 28.7 µM), inactives show at the top dose activity change, negative = inhibition, actives largely listed as inhibitors. 5.9% of 310,000 active. AID 504832, 2011. P. falciparum luciferase growth in erythrocytes, 48 h; also: potency is read from the fitted curve at half-maximal effect
#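 Compounds are pin-transferred into medium, infected erythrocytes (2% hematocrit, 0.1% parasitemia final) are added, and plates sit one parasite generation at 37 C in 5% CO2. Detection reagent is then added and luminescence measured.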
# * = called active by the depositor; ? = inconclusive; nt = no result shown; [ ] = remark or other dose. Shown are actives, neighbours in structure and some others; about 14% of the full set was active somewhere. Unless noted, calls follow the shape of the dose curve; as a rule, active = well fitted inhibition curve with a large enough effect; inconclusive = small, poorly fitted or top-dose-only effect, or another doubt; inactive = no such curve, though single readings can be large or run the other way. % is scaled to controls: 0 for no effect and ±100 for the full control effect.
SMILES,HCMV antiviral,LASV entry inh,Pf growth 96h,HCV inhibitor,Marburg entry inh,Pf growth 48h
CC(=O)Nc1ccc(-c2csc(NC(=O)Cc3ccccc3F)n2)cc1,34,?,108%,?,-41%,27%
C=CCSc1nnc(-c2cnn(-c3ccccc3)c2-n2cccc2)n1C,-18,-4%,?,9%,-2%,nt
CCCCCCCCCC[n+]1cccc2c3ccccc3ccc21,-108*,nt,?,4µM*,nt,2.1µM*
Cc1c(O)ccc2cc(S(=O)(=O)c3ccccc3)c(=O)oc12,-31,2%,12µM*,16%,4%[46.1 µM],7%[0.00184 µM]
CCN(C(=O)CCS(=O)(=O)c1cc2c(cc1C)NC(=O)CO2)c1cccc(C)c1,-103*,12%[46.1 µM],nt,nt,nt,nt
COc1ccccc1N1CCN(c2nc(C)cc(C)c2C#N)CC1,-28,-19%[46.1 µM],8.3µM*,-24%,?,4%
CC(=O)N1CCCc2cc(S(=O)(=O)N3CCCC(C(=O)Nc4cccc(Cl)c4C)C3)ccc21 (stereo not drawn),-20,-7%[46.1 µM],nt,nt,nt,nt
N#C/C(=C/c1ccc(Sc2nc3ccccc3[nH]2)o1)c1ccccc1F,-102*,-17%,nt,11µM*,-6%,7%
COc1ccc(CNC(=O)c2noc(C(C)C)c2[N+](=O)[O-])cc1,-7,-2%,1.9µM*,-1%,?,-9%
COc1ccc(C(C)=O)cc1CSc1nnc(Nc2c(C)cccc2C)s1,-27,-24%,9.3µM*,?,?,?
CCC1OC(=O)C[C@@H](O)[C@H](C)[C@@H](OC2OC(C)CC(N(C)C)C2O)[C@@H](CC=O)C[C@@H](C)C(=O)/C=C/[C@]2(C)OC2C1C (stereo partly drawn),nt,nt,0.0038µM*,nt,nt,13µM*
Cc1cccc(C)c1NC(=S)NN(Cc1ccccc1)c1ccccc1,2,1%,4.7µM*,-13%,?,nt
CN1CCN(c2ccc(S(=O)(=O)N3CCCCC3)cc2NC(=O)Cc2ccc(Cl)cc2)CC1,-27,24%,?,?,?,?
CC(C)Cn1c(=O)[nH]c(=O)c2c(C(F)(F)F)cc(-c3ccccc3)nc21,20,nt,8.3µM*,?,nt,?
O=C(COC(=O)CCc1c[nH]c2ccccc12)Nc1ccccc1C(F)(F)F,-94*,nt,31%,-18%,nt,-17%
COC(=O)[C@]12CCCCC=C1N(Cc1ccc(Cl)cc1Cl)C(=O)[C@H](CC(=O)NCc1cccc(C(F)(F)F)c1)C2,8,nt,nt,nt,nt,nt
CCN(CC)CC(=O)N1c2ccccc2Sc2ccccc21,1,nt,-12%,15%,nt,-17%
CCOC(=O)c1cc2c(=O)n3ccccc3nc2n(CC2CCCO2)c1=NC(=O)c1ccccc1C (stereo not drawn),4,18%[46.1 µM],nt,nt,4%[46.1 µM],nt
CCNC(=O)C1(C)CCCN(C(=O)c2cccc(C)c2C)C1 (stereo not drawn),-6,nt,nt,nt,nt,nt
Cc1ccccc1C(=O)N1N=C(c2ccc(NS(C)(=O)=O)cc2)CC1c1cccs1 (stereo not drawn),-24,?,1.7µM*,1%,?,?
CCOc1ccc(-c2nnc(SCC(=O)NCCc3ccccc3)nc2-c2ccc(OCC)cc2)cc1,-9,?,nt,nt,nt,nt
